A selection: hits, their analogues and other compounds. The true share with any hit is near 18%.
HepG2 tox = counter-screen for TGF-b inhibitors: cytotoxicity in HepG2 cells; AID 588856; Potency, µM (highest dose often 46.1 µM), for inactives: at the top dose activity change, negative = cytotoxicity, most hits filed as cytotoxic; HepG2 CAGA-GFP viability, ATP luminescence, 18 h; 410,000 compounds, 0.76% hits; also: potency is read from the fitted curve at half-maximal effect
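CellTiter-Glo luminescence gave cytotoxicity after 18 hours at 37 degrees C. The cells were HepG2 CAGA-GFP in 1% FBS DMEM, stimulated with 500 pg/mL TGF-beta after compound addition. %Activity was normalised to no-cell wells (complete cell-killing) and DMSO (no toxicity), and curves were fitted and classified.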
IL-1B inflam inh = inhibitors of inflammasome signaling (IL-1 beta secretion) | THP-1 LPS/ATP IL-1B secretion, AlphaLISA, 16 h; active compounds read low | activity change, % at 57.5 µM | 360,000 compounds, 4.7% hits; in the data active = activity change below about -50%; inconclusive = mostly about -30% to -49%; also: % is scaled to controls: 0 for no effect and ±100 for the full control effect
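Secreted IL-1B measured by AlphaLISA bead assay after 16 h compound exposure of THP-1 cells; compounds (final up to 57.5 uM) added 1 h before LPS (250 ng/mL) and ATP (1.25 mM) stimulation; lower signal means less secretion.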
TGFb SMAD3 inh = blocks TGF-b signaling. HepG2 CAGA-GFP TGF-b/SMAD3 reporter, GFP fluorescence, 18 h; TGF-beta stimulated, 500 pg/mL final. Potency, µM (doses to about 46.1 µM), for inactives: top-dose activity, negative = inhibition, actives largely listed as inhibitors. 410,000 compounds, 1.2% hits; also: potency is read from the fitted curve at half-maximal effect; % is scaled to controls: 0 for no effect and ±100 for the full control effect; nearly all actives have a fitted effect of over 65% in size
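Inhibition was scored as loss of TGF-beta-induced (500 pg/mL final, 18 hours, 37 degrees C) GFP in HEPG2 cells carrying a CAGA-GFP reporter, in DMEM with 1% FBS. Well GFP was summed per cell; Activity was normalised to unstimulated and stimulated DMSO wells, then concentration-response fitting.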
TDP1 inh = blocks human tyrosyl-DNA phosphodiesterase 1. Potency, µM (doses to about 130 µM), for the others: at the highest dose activity change, negative = inhibition, usual class: inhibitors. recombinant TDP1, AlphaScreen DNA substrate cleavage. Q9NUW8. AID 485290. 350,000 compounds, 0.28% hits; also: potency is read from the fitted curve at half-maximal effect; % is scaled to controls: 0 for no effect and ±100 for the full control effect; nearly all actives have a fitted effect of over 40% in size
Target sequence (Q9NUW8 whole entry, looked up): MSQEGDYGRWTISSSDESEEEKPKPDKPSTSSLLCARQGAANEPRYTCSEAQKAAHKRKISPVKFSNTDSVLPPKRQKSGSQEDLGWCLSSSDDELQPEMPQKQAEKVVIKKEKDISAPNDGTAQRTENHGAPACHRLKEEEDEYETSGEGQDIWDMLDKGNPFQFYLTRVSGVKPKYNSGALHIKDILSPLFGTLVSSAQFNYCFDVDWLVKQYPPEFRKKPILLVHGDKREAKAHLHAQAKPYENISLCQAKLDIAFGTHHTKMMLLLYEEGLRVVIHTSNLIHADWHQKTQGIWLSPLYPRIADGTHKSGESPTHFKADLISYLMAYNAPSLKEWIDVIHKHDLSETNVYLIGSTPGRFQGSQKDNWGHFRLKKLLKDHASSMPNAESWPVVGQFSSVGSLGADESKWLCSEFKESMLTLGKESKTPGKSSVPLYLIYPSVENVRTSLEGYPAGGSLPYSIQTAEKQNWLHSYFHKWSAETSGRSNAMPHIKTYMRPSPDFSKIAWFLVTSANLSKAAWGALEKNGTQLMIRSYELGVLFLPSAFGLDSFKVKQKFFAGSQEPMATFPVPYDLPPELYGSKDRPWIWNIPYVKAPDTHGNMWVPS
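Signal: AlphaScreen proximity between streptavidin donor and anti-FITC acceptor beads on intact substrate. Reaction: Tdp1 1 nM, substrate 15 nM final, 5 min RT after 15 min compound preincubation.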
DT40 TDP1 no CPT = qHTS for Inhibitors of human tyrosyl-DNA phosphodiesterase 1 (TDP1): qHTS in cells in absence of CPT | DT40 Tdp1-/- hTDP1 cells, no CPT, ATP luminescence, 48 h | Potency, µM (top dose mostly 46.2 µM), for inactives: at the highest dose activity change, negative = growth inhibition, usual class: inhibitors | 420,000 compounds, 15% hits | AID 686978, 2013; also: potency is read from the fitted curve at half-maximal effect; % is scaled to controls: 0 for no effect and ±100 for the full control effect; nearly all actives have a fitted effect of over 55% in size
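Growth kinetics read by CellTiter-Glo luminescence after ≥48 hr at 37 °C. Cells: DT40 Tdp1-/- stably carrying human TDP1, 400 per well, compound exposure in the absence of CPT (DMSO vehicle).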
TDP1 cell CPT = growth inhibition of DT40 Tdp1-/-;hTDP1 cells with camptothecin (screen for TDP1 inhibitors) | chicken DT40 Tdp1-/-;hTDP1 cells + 20 nM CPT, ATP luminescence, 48 h | Potency, µM (doses to about 46.2 µM), without a hit: at the top dose activity change, negative = growth inhibition, actives largely listed as inhibitors | 420,000 compounds, 12% hits | AID 686979; also: potency is read from the fitted curve at half-maximal effect; % is scaled to controls: 0 for no effect and ±100 for the full control effect; nearly all actives have a fitted effect of over 55% in size
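Chicken DT40 Tdp1-/- cells stably complemented with human TDP1 were seeded at 400 cells/well in medium containing 20 nM camptothecin, exposed to pin-transferred compounds, and grown at 37 °C for at least 48 hr. Viability was read as ATP luminescence.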
Starred values were filed as active, the others as inactive; ? = inconclusive; . = no result shown; [ ] = remark or other dose. Unless noted, calls follow the shape of the dose curve; as a rule, active = well fitted curve in the direction sought with a large enough effect; inconclusive = small, poorly fitted or top-dose-only effect, or another doubt; inactive = no such curve, though single readings can be large; an effect the other way counts as inactive or inconclusive.

SMILES	HepG2 tox	IL-1B inflam inh	TGFb SMAD3 inh	TDP1 inh	DT40 TDP1 no CPT	TDP1 cell CPT
CCN(CC)C(=O)NC(c1ccc(C)c(F)c1)C(Cl)(Cl)Cl (stereo unspecified)	-39%	-4	?	-1%	16µM*	16µM*
O=C1CSC2(C(=O)N(Cc3ccccc3F)c3ccccc32)N1c1ccc(F)cc1 (stereo unspecified)	-2%	.	-1%	6%	.	.
CCOC(=O)N1CCN(C(=O)c2ccc3c(c2)N=C(C)c2cc(Cl)ccc2S3)CC1	-7%	-10	-21%	5%	12µM*	?
CCOc1ccc(NC(=O)C2(c3cccs3)CCOCC2)cc1	-13%	.	-11%	3%	?	-27%
COc1ccc(S(=O)(=O)Nc2cc3c4c(c2)CCN4C(=O)CC3)cc1OC	0%	20	-1%	.	-20%	-3%
Cc1cc(Br)cn2c(Cc3ccsc3)c(-c3ccco3)nc12	16µM*	-7	6.3µM*	.	?	?
Cn1c(O)c(N=NC(=O)Cn2c(C(F)(F)F)nc3ccccc32)c2ccccc21	0%	11	-29%	4%	13µM*	21µM*
Cc1ccc(C(C(=O)NC2CCCCC2)N(C)Cc2ccccc2)cc1 (stereo unspecified)	-31%	.	33%	6%	?	?
CC(C)(C)c1ccc(C(=O)N2CCN(Cc3cc(=O)n4nc(-c5ccccc5F)sc4n3)CC2)cc1	1%	.	-3%	5%	-1%	4%
Cc1cccc(N2CCN(C(=O)c3ccccc3NC(=O)C3CC=CCC3C(=O)O)CC2)c1 (stereo unspecified)	4%	28	0%	4%	5.8µM*	?
COC(=O)C1CCN(C(=O)Cc2c(OC)ccc3cc(Br)ccc23)CC1	7%	33	?	-11%	?	18µM*
CN(C)Cc1ccccc1-c1nc(NCc2cccs2)c2ccccc2n1	.	.	.	.	21µM*	21µM*
COc1ccc(C2C=C(c3ccccc3)Nc3nc(NC(=O)c4cccc([N+](=O)[O-])c4)nn32)cc1 (stereo unspecified)	-8%	.	11%	6%	?	?
CCOC(=O)C1CCCN(C(=O)c2ccc3c(c2)N(Cc2ccccc2F)C(=O)c2ccccc2S3=O)C1 (stereo unspecified)	-6%	.	?	1%	16µM*	?
Nc1c(Br)cc(C=O)cc1Br	-5%	.	4%	.	?	?
Nc1c(S(=O)(=O)O)cc(Nc2ccc(Nc3nc(Cl)nc(Nc4ccc(S(=O)(=O)O)cc4)n3)c(S(=O)(=O)O)c2)c2c1C(=O)c1ccccc1C2=O	-22%	.	-4%	16%[56.1 µM]	?	?
COc1ccc(N=C2SC(CC(=O)Nc3ccccc3)C(=O)N2CCc2ccccn2)cc1 (stereo unspecified)	-25%	-13	?	-8%	?	?
O=C(CC(=O)c1ccccc1)Nc1ccc(Cl)cc1	-17%	-77*	?	.	?	?
CC1NC(=O)c2ccccc2-n2c1nc1cc(F)ccc1c2=O (stereo unspecified)	.	.	.	-1%	.	.
C=CCOc1c(Br)cc(CNn2nnnc2N)cc1OC	-13%	24	1%	0%	7.3µM*	-20%
CC1(O)C(=O)C=C2C=C(CCCCOCc3ccccc3)OC=C2C1=O (stereo unspecified)	.	.	.	2%[21 µM]	.	.
COc1cc(C#Cc2c(-c3cncn3C)n(C)c3ccc(-c4ccc5cc[nH]c5c4)cc23)cc(OC)c1	-3%	-16	-10%	4%	?	18µM*
COc1cccc(NC2c3ccccc3C(=O)N2Cc2ccco2)c1 (stereo unspecified)	-20%	0	-9%	6%	23µM*	21µM*
O=[N+]([O-])c1ccc(NCCO)c(OCCO)c1	.	.	.	18%	.	.
O=C1C=C[C@@H](O)[C@H]2[C@@H]3C(=O)N(C[C@@H]4CCCO4)C(=O)[C@@H]3CC[C@H]12	.	.	.	8%[21 µM]	.	.
SMILES	HepG2 tox	IL-1B inflam inh	TGFb SMAD3 inh	TDP1 inh	DT40 TDP1 no CPT	TDP1 cell CPT
Cc1ccc(N2CCN(C3=NC(=O)/C(=C\c4cn[nH]c4-c4ccccc4)S3)CC2)cc1	-3%	?	-6%	-4%	21µM*	?
O=C(N/N=C/c1ccc(Br)s1)c1c[nH]c2ccccc12	-31%	-81*	-4%	0%	?	?
O=c1[nH]c(-c2ccccn2)cc2ccccc12	-10%	-56*	-7%	8%	-21%	-28%
Cc1c(C(=O)NCCCc2ccncc2)cnn1-c1nccc(-c2ccccc2F)n1	.	.	.	.	18µM*	-7%[9.04 µM]
Cc1oc(-c2ccc(Cl)cc2)nc1CS(=O)CC(=O)N1CCN(c2cccc(C(F)(F)F)c2)CC1 (stereo unspecified)	20µM*	.	8.9µM*	3%	21µM*	15µM*
CCCCN1C(=N)N([C@@H](CCC)CN2CCC[C@H]2CN2C(N)=NC[C@H]2C(C)C)C[C@H]1[C@H](C)CC	5%	-17	12%	-5%	?	-15%
CCc1ccc(C2=C(C)C(N3CCC(C(=O)NCc4ccccc4)CC3)=NS2(=O)=O)cc1	-1%	.	-2%	6%	-23%	4%
Cc1c(CN2CCOc3c(O)cc(-c4nc5ccccc5s4)cc3C2)cnn1C	.	.	.	.	?	-4%[9.04 µM]
COc1cccc(Nc2nc3ccc(OC)cc3s2)c1	9%	-172*	-5%	0%	?	-24%
Cc1ccc(CN(C(=O)c2cc(=O)c3cc(C)cc(C)c3o2)C2CCS(=O)(=O)C2)cc1 (stereo unspecified)	-11%	-16	8%	1%	18µM*	?
CCOC(=O)c1nc2cc3n(c(C)c-2c1C)C(C)C(CC)=C3C (stereo unspecified)	10%	-73*	34%	.	18µM*	21µM*

High-throughput results (PubChem BioAssay)
